Each structure is given as a SMILES string. Results filed as inconclusive are left out. A call without a number means that no potency is given here. Active and inactive are the calls of the source. Calls follow the shape of the dose curve; as a rule, active = well fitted inhibition curve with a large enough effect; inconclusive = small, poorly fitted or top-dose-only effect; inactive = flat fitted curve, though single readings scatter.
Potency is read from the fitted curve at half-maximal effect.

In the assay the test system is astro (control astrocytes). The assay can be described thus: Drug repurposing screens with cells derived from glioblastoma tumor samples (AID 1345199). Also: nearly all actives have a fitted effect of over 40% in size. As to conditions: viability, ATP luminescence, 48 h; series mostly up to 45.9 µM. Here is the method:
CD133+ cells were isolated from GBM patient biopsies and cultured as neurospheres. Neurospheres from four patients were used to screen the NCATS pharmaceutical collection (NPC) library of approved drugs and bioactive compounds. […] The neurospheres were incubated with drugs for 48 hours in 1536-well format, then assayed with an ATP content cell viability assay. […] These hits were cherry picked to confirm activity in the four original GBM lines screened plus three other slower growing GMB lines (unable to yield enough cells for a full primary screen). Variable activities of the confirmed primary hits in the different GBM patient lines were observed. The patient line 206 responded to the greatest number of compounds and line 923 responded to the least amount of active compounds.
Turning to `CCCCOc1cc(C(=O)NCCN(CC)CC)c2ccccc2n1`, the Potency entry was “inactive”.

For `CC1(C)O[C@@H]2[C@@H](CO[C@@]3(COS(N)(=O)=O)OC(C)(C)O[C@@H]23)O1`, the Potency entry is “inactive”.

For the compound `CCCCC(=O)O[C@]1(C(=O)CO)CC[C@H]2[C@@H]3CCC4=CC(=O)CC[C@]4(C)[C@H]3[C@@H](O)C[C@@]21C`, the Potency entry is “inactive”.

Regarding `O=C(O)CNC(=O)c1ccccc1`, the Potency entry was “inactive”.

For the compound `CCN(CCCCOC(=O)c1ccc(OC)c(OC)c1)C(C)Cc1ccc(OC)cc1` (stereo not given), the Potency entry is “inactive”.

Take `O=c1[nH]c(=O)n([C@H]2C[C@H](O)[C@@H](CO)O2)cc1C(F)(F)F`: the Potency entry was “inactive”.

On to `CN1CCN(C(c2ccccc2)c2ccccc2)CC1`, for which the Potency result was “inactive”.

In the case of `Cc1cc(N)c2cc(NC(=O)Nc3ccc4nc(C)cc(N)c4c3)ccc2n1`, the Potency is 35.5 µM (active).

On to `CCCCCC=CCC=CCCCCCCCC(=O)OCC`, for which the Potency result is “inactive”.

As for `OCc1ccccc1O`, the Potency entry is “inactive”.

For `CCOC(=O)COc1ccc2c(C)c(CCN(CC)CC)c(=O)oc2c1Cl`, the Potency result is “inactive”.

For `NC(=O)c1cc[n+](CC2=C(C(=O)[O-])N3C(=O)[C@@H](NC(=O)Cc4cccs4)[C@H]3SC2)cc1`, the Potency entry was “inactive”.

As to `OC(CCN1CCCCC1)(c1ccccc1)c1ccccc1`, the Potency entry was “inactive”.

For the compound `CC(=O)OCC(=O)[C@@]1(OC(C)=O)[C@@H](C)C[C@H]2[C@@H]3C[C@H](F)C4=CC(=O)C=C[C@]4(C)[C@@]3(F)[C@@H](O)C[C@@]21C`, the Potency result was “inactive”.

In the case of `C[C@@H]1C[C@H]2[C@@H]3CCC4=CC(=O)C=C[C@]4(C)[C@@]3(F)[C@@H](O)C[C@]2(C)[C@H]1C(=O)CO`, the Potency entry was “inactive”.

Take `CC1(C)CCC(NC(=O)[C@@H](N)CCC(=O)O)CC1`: the Potency result was “inactive”.

On to `Oc1c(Cl)cc(Cl)cc1Sc1cc(Cl)cc(Cl)c1O`, for which the Potency was 10 µM (active).

Turning to `C[C@]12CC[C@@H]3c4ccc(O)cc4CC[C@H]3[C@@H]1C[C@@H](O)[C@@H]2O`, the Potency result is “inactive”.

In the case of `CC(Cc1ccccc1)(NC(=O)CN)c1ccccc1` (stereo not given), the Potency result was “inactive”.

`C=C1C[C@H]2[C@@H]3C=C(C)C4=CC(=O)CC[C@]4(C)[C@H]3CC[C@]2(C)[C@@]1(OC(C)=O)C(C)=O`: the Potency result is “inactive”.

For the compound `COc1cc(C(=S)N2CCOCC2)cc(OC)c1OC`, the Potency entry is “inactive”.

With `CN1[C@@H]2CC[C@H]1CC(OC(=O)c1c[nH]c3ccccc13)C2` (stereo not given in full), the Potency result was “inactive”.

In the case of `CCCCN1CCCC1C(=O)Nc1c(C)cc(C)cc1C` (stereo not given), the Potency entry was “inactive”.

Take `CC(C)COC(=O)c1ccc(N)cc1`: the Potency result is “inactive”.

In the case of `C[n+]1c2cc(N)ccc2cc2ccc(N)cc21` (tested in a mixture with another compound), the Potency was 11.2 µM (active).

As for `CCN(CC)CCOc1ccc(C(O)(Cc2ccc(Cl)cc2)c2ccc(C)cc2)cc1` (stereo not given), the Potency was 22.4 µM (active).

On to `NCCCC[C@H](N[C@@H](CCc1ccccc1)C(=O)O)C(=O)N1CCC[C@H]1C(=O)O`, for which the Potency result was “inactive”.

Consider `CCCCC(CC)CN=C(N)NC(N)=NCCCCCCN=C(N)NC(N)=NCC(CC)CCCC` (stereo not given), for which the Potency is 11.2 µM (active).

Take `CN1CCC[C@@H]1c1cccnc1`: the Potency entry was “inactive”.

In the case of `COc1cc(OC)cc(OC)c1`, the Potency entry is “inactive”.

`Cc1cc(=O)n(-c2ccccc2)n1C`: the Potency result is “inactive”.

As to `CC(C)=CCC1C(=O)N(c2ccccc2)N(c2ccccc2)C1=O`, the Potency result is “inactive”.

On to `CNCC[C@@H](Oc1ccccc1C)c1ccccc1`, for which the Potency result was “inactive”.

Consider `Oc1cc(O)c2c(c1)O[C@H](c1ccc(O)c(O)c1)[C@H](O)C2`, for which the Potency result is “inactive”.

With `Nc1ccc(C(=O)O)cc1`, the Potency entry was “inactive”.

On to `N[C@H](CO)C(=O)O`, for which the Potency result is “inactive”.

For the compound `Cc1ccc(Nc2c(F)cccc2Cl)c(CC(=O)O)c1`, the Potency entry is “inactive”.

With `CCN1CCC[C@H]1CNC(=O)c1c(OC)ccc(Br)c1OC`, the Potency entry is “inactive”.

As to `CC(=O)Oc1ccc(C(=C2CCCCC2)c2ccc(OC(C)=O)cc2)cc1`, the Potency entry was “inactive”.

Regarding `C[C@H](CCC(=O)O)[C@H]1CC[C@H]2[C@@H]3C(=O)C[C@@H]4CC(=O)CC[C@]4(C)[C@H]3CC(=O)[C@]12C`, the Potency result is “inactive”.

The record behind these values is PubChem BioAssay (NCATS).
